Compound activity (PubChem)
Wnt bcat act: Wnt/beta-catenin pathway activators, primary screen, cell-based, plate reader, single point. 300,000 tested, 1.2% active. activation, % at 9.35 µM. Wnt/beta-catenin reporter cell assay, activator; in the data active = activation above about 30%, passing the limit was not always enough; inconclusive = no clear call, values can overlap the other calls;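 also: 0% = neutral control wells and 100% = positive control wells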
HSF1 activator: HSF-1 activators, primary screen, NIH3T3-HGL cells, MG132 stress, luminescence, single point; AID 504408, 2011; activation, % at 9 µM; 300,000 tested, 1.7% active; NIH3T3-HGL HSF-1 luciferase reporter, 8 h; 100% = twice DMSO control signal;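 active = mean replicate activation of at least 50% with a set share of replicates each reaching 50%; inconclusive = only one of those two conditions met; inactive = mean below 50% and too few replicates reaching it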;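 also: 0% = median of the neutral control wells and 100% = twice that signal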
esBAF inh: Bmi1 luciferase reporter increase in mESCs, primary screen, esBAF inhibitor project, mouse ES cells, Bmi1 luciferase knock-in, single point | reporter increase, % at 12.5 µM | 24 h; 100% = twice the neutral-well signal | 350,000 tested, 2% active; in the data active = activation above about 40%; inconclusive = no clear call, values can overlap the other calls;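 also: 0% = median of the plate's neutral control wells and 100% = double that signal; a rise in the Bmi1 reporter signal indicates esBAF inhibition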
MITF act: activators of MITF-driven TRPM1 promoter reporter, primary screen, cell-based, SK-MEL-5, luciferase, single point; SK-MEL-5 TRPM1-promoter luciferase, 24 h; % of positive control, neutral wells = 0; activation, % at 12.5 µM; 300,000 tested, 0.75% active; AID 588334, 2011;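 active = mean activation of at least 80% with every replicate also reaching 80%; inconclusive = mean reaches 80% but some replicate falls short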;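 also: 0% = neutral control wells and 100% = parthenolide positive control wells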
HSF1 inh: HSF1 inhibitors in luciferase reporter cells, primary screen, cell-based, NIH3T3, luminescence; NIH3T3-HGL HSE-luciferase, MG132-induced, luminescence 8 h; hits give low values; activity change, negative = inhibition, % at 7.5 µM (by protocol); 300,000 tested, 0.77% active;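 active = more than half of replicate wells show activity change below -50%, luminescence cut by over half; inconclusive = some wells, but at most half, below -50%; inactive = no replicate well below -50%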;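 also: luciferase reports HSF-1 transcriptional activity via heat shock element; 0% = median of DMSO wells and -100% = zero luminescence signal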
* marks the source's active call; other numbers are inactive results; ? = inconclusive; . = no result shown. An excerpt weighted towards active compounds, which were near 3.8% of everything screened.

SMILES | Wnt bcat act | HSF1 activator | esBAF inh | MITF act | HSF1 inh
O=C(C[C@H]1CC[C@@H](NC(=O)C2CCC2)[C@H](CO)O1)NC1CCCCC1 | . | . | -9 | . | .
Cn1c(C(=O)NCc2ccccc2)cc2oc3ccccc3c21 | 10 | 38 | 59* | 44 | 6
Cc1cc(C)n2nc(C(=O)N/N=C/c3c4ccccc4cc4ccccc34)nc2n1 | 1 | 188* | . | -4 | 144
COc1ccc(C(C)(C)C)cc1NC(=O)CCn1[nH]c(=O)ccc1=O | -2 | . | 4 | 0 | .
COc1cccc(-n2nnnc2S(C)(=O)=O)c1 | . | 325* | 8 | . | 256
CN(C)C(=O)C[C@@H]1CC[C@@H](NC(=O)C2CCOCC2)[C@@H](CO)O1 | . | . | 0 | . | .
N#Cc1cccc(-c2ccc3c(c2)[C@H]2[C@H](CCN2S(=O)(=O)c2ccccc2F)[C@H](CO)N3)c1 | . | . | -1 | . | .
COc1ccc(C(=S)NC2CCCCC2)cc1 | . | -2 | 50* | 39 | -5
C=CCn1c(SCC(=O)NC(N)=O)nnc1-c1cc2c(s1)CCC(CC)C2 (configuration not stated) | -3 | 19 | . | -7 | 6
CO[C@@H]1CN(C)C(=O)c2ccc(NC(=O)C3CCC3)cc2OC[C@H](C)N(Cc2nccs2)C[C@H]1C | . | . | 5 | . | .
COc1ccc(Oc2nccc(OC)c2C#N)cc1 | 3 | 8 | 9 | 15 | 1
CC(=O)c1ccc(OCc2cc(C(=O)NC3CCCCC3)no2)cc1 | 32* | 44 | . | 103* | 23
O=C(/C=C/c1ccc(Br)o1)NCCCN1CCOCC1 | 0 | -68 | 1 | 7 | -66*
O=C(N/N=C/c1ccc(Br)s1)Nc1ccccc1 | -2 | 17 | 51* | 64 | 22
CSc1ccccc1NC(=S)NCc1ccc(Cl)cc1 | 13 | 64* | 59* | 7 | 39
C/C=C/c1ccc(OCC(=O)Nc2ccc(OC)c(OC)c2)c(OC)c1 | -2 | -74 | . | -7 | -69*
O=C(N/N=C/c1ccccn1)c1cc(-c2ccc(Cl)cc2)nc2ccccc12 | 7 | 147* | . | -82 | 113
C[C@@H]1CN([C@H](C)CO)C(=O)c2cc(NC(=O)Cc3ccccc3)ccc2O[C@@H](C)CCCCO[C@@H]1CN(C)C(=O)NC1CCCCC1 | . | . | 4 | . | .
Brc1ccc(Nc2nc(-c3cccnc3)cs2)cc1 | 0 | 4 | . | 26 | -3
COc1ccc(C(=O)Nc2nc3ccccc3[nH]2)cc1OC | 18 | 34 | . | 68 | 9
COc1cccc(CNc2cccc(C(F)(F)F)c2)c1O | 0 | 7 | -6 | -3 | 2
CCCNC(=O)COc1ccc2c(=O)c(Oc3ccccc3F)coc2c1 | -2 | -77 | . | -5 | -70*
CCCCCn1cnc2sc(CC)cc2c1=O | 22 | 47 | . | 69 | 34
N/C(=N\OC(=O)c1ccc2ccccc2c1)c1ccncc1 | 34* | 40 | . | ? | 14
S=C(NCCc1ccccc1)Nc1ccc(Nc2ccccc2)cc1 | -1 | 6 | 14 | 2 | -1
SMILES | Wnt bcat act | HSF1 activator | esBAF inh | MITF act | HSF1 inh
Cc1[nH]c2c(C)cccc2c1CCNC(=O)c1ccc2c(c1[N+](=O)[O-])C(=O)c1ccccc1C2=O | . | 53* | 3 | -8 | 23
COc1ccc(CN2CCC(C(=O)Nc3ccc(Oc4cccnc4)cc3)CC2)c(C)c1C | -5 | -88 | -7 | -28 | -83*
COc1ccc(-c2csc(-c3cccs3)n2)c(OC)c1 | 4 | 61* | 25 | 45 | 24
Cn1c(CCNC(=O)c2cccs2)nnc1SCC(=O)Nc1nc(-c2ccccc2)cs1 | -1 | 54* | 7 | 20 | 11
CCC(=O)N(C)C[C@@H]1Oc2cc(C3=CCCC3)ccc2S(=O)(=O)N([C@@H](C)CO)C[C@@H]1C | . | . | 9 | . | .
CC(=O)N(C)C[C@@H]1Oc2ncc(-c3cccc(F)c3)cc2C(=O)N([C@@H](C)CO)C[C@H]1C | . | . | -1 | . | .
CC(C)C(=O)Nc1ccc(C(=O)c2ccccc2)cc1 | 29 | -37 | 67* | 50 | -19
O=C(/C=C/c1ccncc1)c1cc(Cl)ccc1O | -1 | 59* | -2 | -3 | 24
C(/CCc1ccccc1)=N\Nc1nc2ccccc2[nH]1 | 40* | 6 | . | 5 | 0
Cc1ccc(NC(=O)CSc2nccn2Cc2ccco2)c(C)c1 | 37* | 28 | -41 | 20 | 23
CSc1nnc(NC(=O)c2ccc(S(=O)(=O)N(C)C)cc2)s1 | 40* | 29 | . | 5 | 11
CCCN(C)C[C@H]1OCCCC[C@H](C)Oc2ccc(NC(=O)C3CCCCC3)cc2C(=O)N([C@@H](C)CO)C[C@H]1C | . | . | -6 | . | .
CN1CCN(C(=S)c2ccc(-c3cccc(Cl)c3Cl)o2)CC1 | 12 | 68* | . | 65 | 49
COc1ccc(CN(C)C[C@@H]2Oc3c(NC(=O)c4cnccn4)cccc3C(=O)N([C@@H](C)CO)C[C@H]2C)cc1 | . | . | 1 | . | .
COc1ccc(NC(=O)N2C[C@H](O)COC[C@@H]3O[C@@H](CC(=O)N4CCOCC4)CC[C@H]32)cc1 | . | . | 2 | . | .
O=C(CCCC(=O)N(c1ccc2c(c1)OCCO2)C(C(=O)NC1CCCCC1)c1ccc(Cl)cc1)Nc1ccccn1 (configuration not stated) | 0 | -70 | -3 | 2 | -66*
COCCNC(=O)C[C@H]1CC[C@@H]2[C@H](COc3ccc(NC(=O)c4cnccn4)cc3C(=O)N2C)O1 | . | . | 0 | . | .
O=C1c2ccccc2NC(c2ccccc2)N1Cc1ccco1 (configuration not stated) | . | 17 | 62* | -2 | -5
COc1ccccc1-n1cc(-c2ccc(Br)cc2)[nH]c1=S | 8 | 18 | 2 | -7 | 8
O=C(Cn1cc([N+](=O)[O-])cn1)NCC1CCCO1 (configuration not stated) | -1 | -71 | . | -6 | -63*
CC(=O)C1=C(C)NC2(O)c3ccccc3C(=O)C12O (configuration not stated) | 2 | 62* | -4 | -6 | 17
Oc1[nH]c2ccccc2c1N=Nc1cccc(Cl)c1 | 17 | 69* | 52* | 35 | 37
C=CCn1c(SCC(=O)NC2CCCC2)nc2scc(-c3ccco3)c2c1=O | -1 | 61* | 7 | 4 | 13
O=C(NNc1c(Cl)cccc1Cl)C1CCC1 | 0 | 53* | . | 4 | 20
